PKM2 act – activators of human pyruvate kinase M2; 260,000 compounds, 0.34% hits; purified PKM2, Kinase-Glo ATP luminescence, activation; response scale: 0% is enzyme alone, no compound; P14618; Potency, µM (series often up to 57.5 µM), inactives show at the top dose activation, most hits filed as activators; further: on the % scale 0 is the no-effect control and ±100 the full control effect; nearly all actives have a fitted effect of over 55% in size
Target sequence (P14618 whole entry, looked up): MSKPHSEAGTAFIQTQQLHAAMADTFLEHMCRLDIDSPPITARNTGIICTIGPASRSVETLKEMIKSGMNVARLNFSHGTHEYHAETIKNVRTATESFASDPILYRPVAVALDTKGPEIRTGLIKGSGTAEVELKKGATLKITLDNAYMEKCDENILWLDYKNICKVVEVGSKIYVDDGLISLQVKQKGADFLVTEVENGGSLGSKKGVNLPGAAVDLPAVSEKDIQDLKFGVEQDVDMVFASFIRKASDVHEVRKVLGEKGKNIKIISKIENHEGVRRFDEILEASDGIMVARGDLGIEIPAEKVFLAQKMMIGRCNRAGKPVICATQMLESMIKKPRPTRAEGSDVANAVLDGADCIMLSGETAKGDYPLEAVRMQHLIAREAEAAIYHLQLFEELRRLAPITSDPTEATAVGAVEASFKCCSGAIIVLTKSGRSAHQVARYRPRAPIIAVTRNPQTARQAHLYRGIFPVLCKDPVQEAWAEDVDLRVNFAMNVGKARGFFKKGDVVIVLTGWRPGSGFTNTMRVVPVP
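Purified hPK-M2 (>95%) run at intermediate activity with 0.1 mM ADP and 0.5 mM PEP in 50 mM imidazole pH 7.2, KCl, MgCl2; 1 h room temperature. ATP formed read by Kinase-Glo luminescence; normalized to uninhibited and no-enzyme controls.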
Pin1 inhibitor – human Pin1 inhibition. Pin1 FP peptide displacement, HiFluor488, 10 min. Potency, µM (doses to about 115 µM), for the others: top-dose activity, negative = inhibition, hits mostly inhibitors. AID 504891. Q13526. 390,000 compounds, 0.009% hits; active means well fitted inhibition curve with a large enough effect in the polarisation, with a control signal flat, not every such curve was filed as active; inconclusive means small, poorly fitted or top-dose-only effect, or effect the other way, or a change in a side signal; inactive means no such curve, though single readings can be large or run the other way; the % refers to the polarisation; further: on the % scale 0 is the no-effect control and ±100 the full control effect
AT treatment – candidate therapy for ataxia-telangiectasia. 320,000 compounds, 0.19% hits. F2112 A-T fibroblasts, KAP-1 phosphorylation AlphaLISA; neocarzinostatin DNA damage 30 min before lysis. Potency, µM (series often up to 57.5 µM), for the others: top-dose activation, actives largely listed as activators; further: % of control where 0% means no effect; nearly all actives have a fitted effect of over 45% in size
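hTERT-immortalized A-T patient fibroblasts (F2112), 500 cells/well in OPTI-MEM, 1% FBS, got compounds for 60 min, then NCS for 30 min at 37C. Lysates were then assayed for phospho-KAP-1 by AlphaLISA (anti-pKAP1 donor, anti-KAP1 acceptor beads), 6 hr at 25C.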
TSG101-PTAP inh – blocks PTAP/TSG101 interaction to inhibit HIV-1 budding. Q99816. Fluorescence polarization, FITC-PTAP peptide / Tsg101 binding. Potency, µM (top dose mostly 115 µM), inactives show at the highest dose activity change, negative = inhibition, hits mostly inhibitors. 340,000 tested, under 10 active; active means well fitted inhibition curve with a large enough effect in the main read-out, with a control signal flat, not every such curve was filed as active; inconclusive means small, poorly fitted or top-dose-only effect, or effect the other way, or a change in a side signal; inactive means no such curve, though single readings can be large or run the other way; further: % of control where 0% means no effect
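Tsg101 binding domain (10 uM final) was mixed with compound and a FITC-labeled PTAP peptide (50 nM final) in HEPES pH 7.5 buffer with NaCl, Tween 20, EDTA and TCEP; fluorescence polarization was read after 20 min at r.t.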
Numbers without * were called inactive; u = inconclusive; x = not tested or not shown. Most compounds without a hit are left out; they make up all but 0.39% or so of the library. Unless noted, the call rests on the fitted dose curve; in most records, active means well fitted activation curve with a large enough effect; inconclusive means small, poorly fitted or top-dose-only effect; inactive means no such curve, though single readings can be large or run the other way. Potency means the concentration at half of the fitted maximal effect.

SMILES	PKM2 act	Pin1 inhibitor	AT treatment	TSG101-PTAP inh
CCOc1ccc(-n2nc3c(=S)[nH]nc(C)c3c2C)cc1	8.5%	31.3%	0.7%	-0.8%
C=C(CC1(C(C)NP(=O)(c2ccccc2)c2ccccc2)CC1)c1ccccc1 (configuration not stated)	-0.4%	x	x	x
Nc1c(C(=O)NCCN2CCOCC2)c2nc3ccccc3nc2n1Cc1ccccc1	-4.8%	13.5%	20µM*	-7.2%
CNCC(=O)c1ccccc1	x	-3.5%	x	-0.9%
Cc1cccc(C(=O)Nc2ccc(C(=O)OCc3cc(=O)n4nc(C5CC5)sc4n3)cc2)c1	x	39.3%	x	x
CC(=O)N1N=C(c2cccnc2)CC1c1ccccc1O (configuration not stated)	5.01µM*	-3.8%	-3.6%	-0.2%
COC(=O)C1=C(c2ccc(Cl)c(C(F)(F)F)c2)C[C@@H]2CC[C@H]1N2C(=O)NCCOc1ccc(OC)cc1	x	u	20µM*	-9.4%
CCOc1ccc(-c2c(C)n(-c3ccc(OCC)cc3)c3[n+]2CCCCC3)cc1	0.8%	-3.2%	17.8µM*	1.1%
CCCNC(=O)N1[C@H]2CC[C@@H]1C(C(=O)OC)=C(c1ccc(Cl)c(C(F)(F)F)c1)C2	x	-1.8%	5.9%	-5.2%
CN1CCCC(C(O)(c2ccccc2)c2ccccc2)C1 (configuration not stated)	-18.2%	-2.8%	3.16µM*	-0.9%
CCOC(=O)c1c(C)n(Cc2ccc3c(c2)OCO3)c2ccc(O)cc12	15.0%	u	-2.0%	-1.6%
CC1(C)C(C=C(Cl)Cl)C1C(=O)OCc1cccc(Oc2ccccc2)c1 (configuration not stated)	x	0.8%	39.8µM*	4.2%
BrCC1C[n+]2c(SCc3ccccc3)nc3sc4c(c3c2O1)CCCC4 (configuration not stated)	u	0.9%	39.8µM*	-12.4%
COc1cccc(NC(=O)CSC2=Nc3ccccc3C3=NC(CCC(=O)NCCc4ccccc4)C(=O)N23)c1 (configuration not stated)	x	21.3%	x	x
CCc1ccc(-n2nc(C)c3c(C(=O)NCCc4ccc(OC)c(OC)c4)cc(C)nc32)cc1	x	49.2%	x	x
CCOC(=O)C1CCCN(Cc2ccc(-c3ccccc3)cc2)C1 (configuration not stated)	-3.9%	-8.7%	25.1µM*	-2.9%
CCc1nnc(NC(=O)CSc2ccc(-c3ccco3)nn2)s1	15.8µM*	-1.8%	-5.1%	-2.6%
O=C(CSc1ccc(-c2ccco2)nn1)Nc1ccccc1	14.1µM*	-3.8%	2.6%	-1.6%
CC12CC(c3ccccc3O1)C(C(=O)OCc1ccccc1)C(=O)N2 (configuration not stated)	u	-0.6%	-1.1%	-5.5%
Cc1cccc(Cn2c(=O)n(Cc3ccc(C(=O)NC4CCN(Cc5ccccc5)CC4)cc3)c(=O)c3ccccc32)c1	x	55.8%	x	x
O=C1NC(=O)C(=Cc2ccc(-c3ccccc3[N+](=O)[O-])o2)C(=O)N1	17.8µM*	5.0%	-10.1%	-2.8%
CC(=O)Nc1ccc(N(C(=O)Cn2nnc3ccccc32)C(C(=O)NC2CCCC2)c2ccc(O)c(O)c2)cc1 (configuration not stated)	u	0.8%	-3.6%	-3.2%
C=CCn1c(O)c(C(C)=NCc2ccc3c(c2)OCO3)c(=O)[nH]c1=O	1.3%	-5.7%	-11.5%	-2.9%
COc1ccc(NC(=O)CN(C)C(=O)CSC(c2ccccc2)c2ccccc2)cc1	x	8.0%	-7.5%	-7.2%
CC(=NCc1ccc2c(c1)OCO2)c1c(O)n(Cc2ccccc2)c(=O)[nH]c1=O	25.1µM*	u	0.0%	1.9%
SMILES	PKM2 act	Pin1 inhibitor	AT treatment	TSG101-PTAP inh
CC(=O)c1cccc(NC(=O)CSc2ncc3c(n2)-c2cc(Cl)ccc2N(Cc2ccccc2)S3(=O)=O)c1	x	45.4%	x	x
N#CC(C#N)=NNc1ccc(OC(F)(F)F)cc1	12.1%	x	x	x
S=P(Nn1cnnc1)(c1ccc(Br)cc1)c1ccc(Br)cc1	28.2µM*	-1.3%	1.9%	-2.2%
CCOC(=O)c1c(C)n(Cc2ccc(F)cc2)c2ccc(O)cc12	11.2µM*	-0.4%	11.5%	-1.8%
Cc1ccc[n+](CC(=O)c2ccccc2)c1	x	x	1.12µM*	x
Nc1c(C(=O)NCCc2ccccc2)c2nc3ccccc3nc2n1CCN1CCOCC1	0.5%	-0.1%	31.6%	-4.5%
O=C(Oc1ccc2cc(Br)ccc2c1)N1CCCCCC1	3.4%	x	35.5µM*	x

Bioassay records: PubChem, National Center for Advancing Translational Sciences (NCATS)
